Reference: PubChem BioAssay AID588342 (National Center for Advancing Translational Sciences (NCATS), 2011)
In all, about 360,000 compounds went through this assay and about 25,000 (6.9%) were called active. Another 9% or so got no clear call; they are omitted. Calls come from the whole dose curve; as a rule, active = well fitted inhibition curve with a large enough effect; inconclusive = small, poorly fitted or top-dose-only effect; inactive = flat fitted curve, though single readings scatter. What follows is part of a selection rich in actives, with near analogues and random picks from the rest.
Note: nearly all actives have a fitted effect of over 55% in size.
Potency is the fitted concentration of half-maximal effect.
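Throughout, for activity change, negative = inhibition: plate controls were vehicle for no effect and reference inhibitor for full effect.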

The compounds below were run against Luciferin 4-monooxygenase (Photinus pyralis) (UniProt P08659) (assay: qHTS profiling assay for firefly luciferase inhibitor/activator using purifed enzyme and Km concentrations of substrates (counterscreen for miR-21 project)). Conditions: purified FLuc, luminescence inhibition; series mostly up to 57.5 µM; activity change, negative = inhibition: at the top concentration.
Sequence of Luciferin 4-monooxygenase (Photinus pyralis) (P08659 whole entry, looked up): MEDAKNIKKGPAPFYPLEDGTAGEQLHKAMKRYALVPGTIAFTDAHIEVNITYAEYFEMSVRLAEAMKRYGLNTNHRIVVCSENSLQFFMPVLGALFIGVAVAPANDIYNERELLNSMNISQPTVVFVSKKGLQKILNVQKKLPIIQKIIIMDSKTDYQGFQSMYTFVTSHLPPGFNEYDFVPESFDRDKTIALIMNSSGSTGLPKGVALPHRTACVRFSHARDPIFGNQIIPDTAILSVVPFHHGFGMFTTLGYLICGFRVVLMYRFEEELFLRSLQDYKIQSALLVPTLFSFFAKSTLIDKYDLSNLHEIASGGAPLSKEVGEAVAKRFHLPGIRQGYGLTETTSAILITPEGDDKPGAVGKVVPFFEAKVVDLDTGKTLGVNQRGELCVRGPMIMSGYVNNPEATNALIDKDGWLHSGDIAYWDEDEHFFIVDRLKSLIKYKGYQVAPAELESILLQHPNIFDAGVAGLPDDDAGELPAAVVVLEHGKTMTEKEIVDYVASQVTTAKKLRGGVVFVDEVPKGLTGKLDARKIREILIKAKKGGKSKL
Method in brief: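 Biochemical qHTS of compounds, final roughly 60 µM downward over six points, against 10 nM purified firefly luciferase using Km concentrations of substrates (10 uM D-luciferin, 10 uM ATP) in Tris acetate pH 7.5 buffer; luminescence output.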
In the case of `CCCc1nn2c(=O)cc(COC(=O)c3ccc(NC(=O)C(C)Oc4ccccc4)cc3)nc2s1` (stereo unspecified), the “activity change, negative = inhibition” value is reported as -6.12% (inactive). In the case of `Cc1ccc(NC(=O)c2cccnc2C(=O)Nc2ccc(C)cc2)cc1`, the “activity change, negative = inhibition” value is reported as -13.1% (inactive). For `CCC1(CC)NC(=O)N(CC(=O)OCC(=O)c2cc(C)c(C)cc2C)C1=O`, the “activity change, negative = inhibition” value was 2.66% (inactive). `CN1C(=O)c2ccccc2Sc2ccc(NC(=O)Cc3ccc(Cl)cc3)cc21` was tested, and the “activity change, negative = inhibition” value was -4.82% (inactive). `Cc1ccc2nc(C)c3c(c2c1)N(c1ccccc1)CC3` was tested, and the “activity change, negative = inhibition” value was 0.878% (inactive). `Cc1ccc2nc(-c3ccc(SCC(=O)Nc4cc(C)on4)nc3)[nH]c2c1` was tested, and the Potency was 0.757 µM (active). With `Cc1cc(C)cc(NC(=O)CSc2nc(=O)n(CCN3CCOCC3)c3c2CCC3)c1` the “activity change, negative = inhibition” value was -2.95% (inactive). `Cc1ccc2nc(/C(C#N)=C/c3ccc(-c4ccc(C(=O)OC(C)C)cc4)o3)[nH]c2c1` was tested, and the “activity change, negative = inhibition” value was -19.6% (inactive). With `COc1ccc(C(CNC(=O)c2cc3c(s2)CCCC3)N2CCOCC2)cc1` (stereo unspecified) the “activity change, negative = inhibition” value was 0.96% (inactive). With `COCCNC(=O)CSc1nc(-c2ccccc2)[nH]c1-c1ccc(C)cc1` the “activity change, negative = inhibition” value was -6.21% (inactive). For `O=S(=O)(c1cccs1)N1CCc2ccccc2C1`, the “activity change, negative = inhibition” value was 2.65% (inactive). For `O=C(O)c1ccc2c3c(cccc13)C(=O)N(OS(=O)(=O)c1ccccc1)C2=O`, the Potency was 26.9 µM (active). In the case of `CN(CC(=O)Nc1cccc(F)c1)C(=O)CC1CCCC1`, the “activity change, negative = inhibition” value is reported as 3.45% (inactive). With `COC(=O)Cc1ccc(OCC(=O)NC2CCCC2)cc1` the “activity change, negative = inhibition” value was 2.01% (inactive). In the case of `CCOc1ccc(-c2cc3nc(C4CCN(C(=O)OC(C)(C)C)CC4)c(C(=O)Nc4ccc(C(=O)OC)cc4)cn3n2)cc1`, the “activity change, negative = inhibition” value is reported as -8.05% (inactive). In the case of `O=C(Cc1ccccc1)NNC(=O)C1CCN(c2ncccn2)CC1`, the “activity change, negative = inhibition” value is reported as -1.06% (inactive). With `CNc1nc(-c2ccccc2)cc(-c2ccccc2)n1` the “activity change, negative = inhibition” value was -4.74% (inactive). `Cc1c(NC(=O)Nc2ccccc2Cl)sc(=S)n1C` was tested, and the “activity change, negative = inhibition” value was -3.73% (inactive). With `Cc1ccc(NC(=O)c2oc3ccccc3c2C)c([N+](=O)[O-])c1` the “activity change, negative = inhibition” value was -14% (inactive). In the case of `Cc1nn(-c2ccc(F)cc2)c(-n2cccc2)c1C(=O)N1CCN(c2ccccc2)CC1`, the “activity change, negative = inhibition” value is reported as 4.26% (inactive). For `Cc1cccc(NC(=O)c2nnn(CC(=O)Nc3ccc(C(C)C)cc3)c2N)c1C`, the “activity change, negative = inhibition” value was 1.34% (inactive). `Cc1cc(OCC(=O)Nc2ncn[nH]2)c(C)c(C)c1Br` was tested, and the “activity change, negative = inhibition” value was -0.153% (inactive). `COc1ccc(-c2nn(-c3ccccc3)cc2/C=N/Nc2ccccn2)cc1OC` was tested, and the Potency was 10.7 µM (active). In the case of `Fc1ccc(-c2csc(-c3ccc(C4SCCS4)cc3)n2)cc1F`, the Potency is reported as 10.7 µM (active). For `O=[N+]([O-])c1ccc(N/N=C/c2ccccc2)cc1`, the Potency was 19 µM (active). In the case of `COCCCNC(=O)c1ccc(NC(=O)c2nsc3ccccc23)cc1`, the Potency is reported as 16.9 µM (active). For `CC(=O)c1ccc(NC(=O)Cn2c(=O)oc3ccccc32)cc1`, the “activity change, negative = inhibition” value was -1.43% (inactive). In the case of `O=C1/C(=C/c2cccs2)CCC1C1CCCC1` (stereo unspecified), the Potency is reported as 3.38 µM (active). With `CC(C)(C)c1ccc(S(=O)(=O)N2CCN(C(=O)c3ccc4c(c3)C(=O)N(Cc3ccncc3)C4=O)CC2)cc1` the “activity change, negative = inhibition” value was 7.88% (inactive). For `Cc1ccc(/C(N)=N/OC(=O)COc2ccc(Cl)c(C)c2)cc1`, the “activity change, negative = inhibition” value was 1.16% (inactive). In the case of `Cc1nn(Cc2ccccc2)c(C)c1C(=O)NCCCN1CCCC1=O`, the “activity change, negative = inhibition” value is reported as -2.49% (inactive). In the case of `Cc1c(C=O)c2ccccc2n1CC(=O)O`, the “activity change, negative = inhibition” value is reported as -1.92% (inactive). In the case of `CC(C)c1ccc(-c2noc(C3CCCN(S(C)(=O)=O)C3)n2)cc1` (stereo unspecified), the Potency is reported as 19 µM (active). With `CCOc1cc(/C=N/NC(=O)CN2CCCCC2)ccc1O` the “activity change, negative = inhibition” value was 3.39% (inactive). `COc1ccc(CNC(=O)CC2Oc3ccc(C)cc3NC2=O)cc1` (stereo unspecified) was tested, and the “activity change, negative = inhibition” value was -0.891% (inactive). For `CCC1CCCCN1Cc1c(O)ccc2c(=O)c(Oc3ccccc3Cl)c(C(F)(F)F)oc12` (stereo unspecified), the “activity change, negative = inhibition” value was 1.49% (inactive). `COc1ccc(C2CC(c3ccc(C)cc3)Nc3ncnn32)cc1` (stereo unspecified) was tested, and the “activity change, negative = inhibition” value was 2.33% (inactive). For `NC(=O)Cc1ccc2sc(-c3ccccc3)nc2c1`, the Potency was 5.36 µM (active). With `CCc1ccccc1N1CC(c2nc3ccccc3n2CCCCOc2ccccc2)CC1=O` (stereo unspecified) the “activity change, negative = inhibition” value was 3.12% (inactive). For `Brc1ccccc1C1Nc2cccc3cccc(c23)N1`, the “activity change, negative = inhibition” value was -1.29% (inactive). `Cc1ccc(OCCSc2nc3ccc(NC(=O)COc4ccc(C)cc4)cc3s2)cc1` was tested, and the “activity change, negative = inhibition” value was 1.87% (inactive). `CCc1cnc2c(c1SCC(=O)N1CCC(C)CC1)c(=O)n(C)c(=O)n2C` was tested, and the “activity change, negative = inhibition” value was 0.686% (inactive). `CCC1=[N+]([O-])C(C)(/C(C)=N\O)N(O)C1(C)C` (stereo unspecified) was tested, and the “activity change, negative = inhibition” value was 0.914% (inactive). With `CCNC(=O)c1ccc(OCC(=O)Nc2ccc(F)cc2)c(OC)c1` the “activity change, negative = inhibition” value was -8.62% (inactive). With `Clc1ccc2nc(CSc3ccccc3)cn2c1` the Potency was 0.849 µM (active). In the case of `COc1ccc(NC(=O)CCCN2C(=O)CCn3nc(-c4cn(C)c5ccccc45)cc32)cc1OC`, the “activity change, negative = inhibition” value is reported as -11.5% (inactive). With `CN(C)CCCN(C(=O)c1ccc(S(=O)(=O)N2CCCCCC2)cc1)c1nc2cc3c(cc2s1)OCCO3` the “activity change, negative = inhibition” value was 4.03% (inactive). For `COc1cc(Cl)c(C)cc1NC(=O)CCc1nc2cccnc2n1Cc1cccs1`, the “activity change, negative = inhibition” value was -15.4% (inactive). `Cc1ccc(-n2ncc3c(=O)[nH]cnc32)c(C)c1` was tested, and the “activity change, negative = inhibition” value was 0.0061% (inactive). For `CC(NC(=O)C(=O)N/N=C/c1ccc(Cl)cc1)c1ccccc1` (stereo unspecified), the “activity change, negative = inhibition” value was -1.64% (inactive). For `O=C(Nc1ccc(NC(=O)c2cccs2)cc1)c1ccc2ccccc2c1`, the “activity change, negative = inhibition” value was -5.42% (inactive).
